Test results reported in PubChem BioAssay (NCATS).
Results filed as inconclusive are left out. A number with no mark means an inactive call. Activity calls are given as the source filed them. The call rests on the fitted dose curve; in most records, active means well fitted activation curve with a large enough effect; inconclusive means small, poorly fitted or top-dose-only effect; inactive means no such curve, though single readings can be large or run the other way. Residues, ends and D or L forms follow the SMILES beside them.

Target: Cellular tumor antigen p53 (Homo sapiens) (UniProt P04637)
Experiment: Primary qHTS for small molecule compounds that upregulate eGFP-tagged delta133p53alpha (in N-terminal) cells. (AID 2060322); further: nearly all actives have a fitted effect of over 75% in size;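 on activation: series mostly up to about 56 µM; 0% = DMSO vehicle and 100% = reference activator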
Conditions: NCI-H358 eGFP-delta133p53alpha fluorescence, 24 h; activation: stronger effect = higher value
Procedure, shortened: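 NCI-H358 cells pre-induced 24 h with 10 ng/ml doxycycline to express N-terminal eGFP-delta133p53alpha, then dosed 24 h at 37C without doxycycline; fixed, Hoechst-stained, GFP intensity by laser scanning cytometry, normalized to DMSO (0%) and 57.5 uM 5-azacytidine (100%).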
Potency means the concentration at half of the fitted maximal effect.

Chain of Cellular tumor antigen p53 (Homo sapiens) (P04637 whole entry, looked up): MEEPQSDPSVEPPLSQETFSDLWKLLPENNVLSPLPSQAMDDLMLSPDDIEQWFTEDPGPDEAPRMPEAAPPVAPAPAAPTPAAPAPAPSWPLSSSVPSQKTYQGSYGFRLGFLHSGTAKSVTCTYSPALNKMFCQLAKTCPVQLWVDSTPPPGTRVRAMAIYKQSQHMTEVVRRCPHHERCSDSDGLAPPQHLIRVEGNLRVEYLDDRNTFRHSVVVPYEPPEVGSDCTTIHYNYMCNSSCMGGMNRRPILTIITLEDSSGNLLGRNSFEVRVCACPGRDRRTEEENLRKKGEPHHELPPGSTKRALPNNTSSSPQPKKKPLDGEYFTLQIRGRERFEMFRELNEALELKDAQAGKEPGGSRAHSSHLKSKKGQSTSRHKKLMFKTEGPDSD

O=C(OOC(=O)c1ccccc1)c1ccccc1
activation: -15.1%

O=C(OCCN1CCOCC1)c1cccnc1Nc1cccc(C(F)(F)F)c1
activation: -7.34%

Cc1c(C(=O)NCCO)[n+](=O)c2ccccc2n1[O-]
activation: -11.7%

OCC(O)C(O)C(O)CO (stereo not given)
activation: 28.5%

c1ccc(CNCCNCc2ccccc2)cc1
activation: 2.51%

O=C(O)CN1C(=O)c2cccc3cccc(c23)C1=O
activation: -6.69%

Cc1c(Nc2ncccc2C(=O)O)cccc1C(F)(F)F
activation: -5.08%

O=C(CS(=O)Cc1ccco1)NCC=CCOc1cc(CN2CCCCC2)ccn1 (stereo not given)
activation: 38.6%

N#CSCC(=O)O
activation: 1.69%

CCCCC1(COC(=O)CCC(=O)O)C(=O)N(c2ccccc2)N(c2ccccc2)C1=O
activation: -7.34%

N#CC(=C(N)Sc1ccccc1N)C(C#N)=C(N)Sc1ccccc1N
Potency: 17.2 µM (active)

Cc1cc(C)c2nc(-c3ccccn3)cc(C(=O)Nc3ccc(S(=O)(=O)Nc4onc(C)c4C)cc3)c2c1
activation: 8.11%

O=C(O)c1[nH]n(-c2ccc(S(=O)(=O)O)cc2)c(=O)c1N=Nc1ccc(S(=O)(=O)O)cc1
activation: 3.95%

O=C(O)[C@@H](O)[C@H](O)[C@H](O)[C@@H](O)C(=O)O
activation: -1.67%

NNc1nnc(NN)c2ccccc12
activation: -35.1%

CCNC(=O)Nc1ccc(-c2nc3c(c(N4CCOC[C@H]4C)n2)CCN(C2COC2)C3)cc1
activation: 5.73%

O=C(C=Cc1cccnc1)NCCCCC1CCN(C(=O)c2ccccc2)CC1
activation: 8.39%

CCNC(=O)[C@H]1O[C@@H](n2cnc3c(N)nc(NCCc4ccc(CCC(=O)O)cc4)nc32)[C@H](O)[C@H]1O
activation: 29.2%

Cc1cc(=O)[nH]c(=S)[nH]1
activation: 19.2%

CC(=O)N[C@@H](CO)C(=O)N[C@@H](CC(=O)O)C(=O)N[C@@H](CCCCN)C(=O)N1CCC[C@H]1C(=O)O (Ac-SDKP-OH)
activation: -24.3%

Oc1c(I)cc(I)c2cccnc12
activation: -5.86%

C=CCCCCCCCCC(=O)O
activation: -20.9%

O=C(O)[C@H](CC(=O)N1C[C@@H]2CCCC[C@H]2C1)Cc1ccccc1
activation: -15.3%

Oc1cccc(O)c1
activation: -16.4%

Cc1nc(NC(=O)N2CCC[C@@H]2C(N)=O)sc1-c1csc(C(C)(C)C)n1
activation: -6.14%

Cc1cc2nc3c(=O)[nH]c(=O)nc-3n(C[C@H](O)[C@H](O)[C@H](O)CO)c2cc1C
activation: -36.8%

CC(C)C[C@H](NC(=O)CNC(=O)[C@H](Cc1ccc(O)cc1)NC(=O)[C@H](CO)NC(=O)[C@H](Cc1c[nH]c2ccccc12)NC(=O)[C@H](Cc1cnc[nH]1)NC(=O)[C@@H]1CCC(=O)N1)C(=O)N[C@@H](CCCN=C(N)N)C(=O)N1CCC[C@H]1C(=O)NCC(N)=O (stereo in doubt)
activation: -1.69%

C/C(=C(\CCOP(=O)(O)O)SC(=O)c1ccccc1)N(C=O)Cc1cnc(C)nc1N
activation: -11.7%

c1ccc2c(c1)CCc1ccccc1N2
activation: 10.7%

CCC(C(=O)OCCN(CC)CC)c1ccccc1 (stereo not given)
activation: -1.67%
